Source: PubChem (National Center for Advancing Translational Sciences (NCATS))
Most compounds without a hit are left out; they make up all but 13% or so of the library.
4MU fluor – qHTS Assay for Spectroscopic Profiling in 4-MU Spectral Region; AID 589, 2007; compound autofluorescence, 340/450 nm, 4-MU equivalents; active compounds read high; max dye-equivalent concentration, M; actives 11% (n = 59,000); in the data active = max dye-equivalent concentration above about 10 nM; inconclusive = mostly about 1.1 nM to 9.6 nM
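Compounds in 100 mM Tris, pH 8.0, incubated 15 min at room temperature, then fluorescence read at 340 nm excitation/450 nm emission. Signal converted to 4-MU dye-equivalent concentration using an on-plate six-point 4-MU standard curve.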
HADH2 inh – qHTS Assay for Inhibitors of HADH2 (Hydroxyacyl-Coenzyme A Dehydrogenase, Type II). recombinant HADH2, NADH fluorescence, beta-hydroxybutyryl-CoA. Potency, µM (highest dose often 57.1 µM), without a hit: at the top dose activity change, negative = inhibition, usual class: inhibitors. actives 3.4% (n = 73,000). AID 886, 2007; note: potency is the fitted concentration of half-maximal effect; % is set by controls: 0 for no effect and ±100 for the full control effect; nearly all actives have a fitted effect of over 60% in size
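His-tagged recombinant enzyme from E. coli, 20 nM, preincubated 15 min RT with compound; reaction started with 1 mM NAD+ and 90 uM beta-hydroxybutyryl-CoA in 100 mM Tris-HCl pH 9.0. NADH fluorescence (ex 360/em 450) read over 4 min; last-minus-first difference.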
USP2a inh – qHTS Assay for Inhibitors of Ubiquitin-specific Protease USP2a | USP2a enzymatic assay, qHTS inhibition | actives 0.1% (n = 60,000) | Potency, µM (top dose mostly 38.3 µM), for inactives: top-dose activity change, negative = inhibition, actives largely listed as inhibitors; note: potency is the fitted concentration of half-maximal effect; nearly all actives have a fitted effect of over 60% in size
Target sequence (O75604 whole entry, looked up): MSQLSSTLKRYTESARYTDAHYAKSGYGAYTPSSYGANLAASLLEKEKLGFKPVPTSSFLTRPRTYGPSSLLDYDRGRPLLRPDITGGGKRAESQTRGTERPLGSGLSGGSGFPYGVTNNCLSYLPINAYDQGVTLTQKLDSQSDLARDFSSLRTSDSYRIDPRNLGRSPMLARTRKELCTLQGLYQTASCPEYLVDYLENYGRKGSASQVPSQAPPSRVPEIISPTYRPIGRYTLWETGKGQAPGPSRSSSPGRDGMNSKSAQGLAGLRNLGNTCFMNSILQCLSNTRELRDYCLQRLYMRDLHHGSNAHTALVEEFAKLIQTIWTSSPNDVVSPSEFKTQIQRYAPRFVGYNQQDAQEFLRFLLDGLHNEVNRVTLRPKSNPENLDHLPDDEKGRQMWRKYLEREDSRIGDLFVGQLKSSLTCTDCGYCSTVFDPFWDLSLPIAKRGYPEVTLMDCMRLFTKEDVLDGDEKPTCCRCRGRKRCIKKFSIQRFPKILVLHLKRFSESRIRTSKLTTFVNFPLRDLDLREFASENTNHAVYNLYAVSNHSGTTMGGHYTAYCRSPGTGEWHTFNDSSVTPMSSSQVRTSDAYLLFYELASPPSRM
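Inhibition is measured in a cell-free coupled assay with 20 nM USP2 core, 20 nM Ub-PLA2 and 20 uM NBD C6-HPC, 2.5 h incubation. Activity normalized to NEM control.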
A350 autofl – qHTS Assay for Spectroscopic Profiling in A350 Spectral Region; actives 11% (n = 59,000); Compound autofluorescence, 340/450 nm, Alexa 350 dye-equivalents; active compounds read high; AID 590, 2007; max dye-equivalent concentration, M; in the data active = max dye-equivalent concentration above about 10 nM; inconclusive = mostly about 1.1 nM to 9.6 nM
HSD17B inhib – qHTS Assay for Inhibitors of HSD17B4, hydroxysteroid (17-beta) dehydrogenase 4. 3-hydroxyacyl-CoA dehydrogenase type-2 (Homo sapiens), Q99714. recombinant HSD17B10, NADH fluorescence kinetic. Potency, µM (top dose mostly 57.1 µM), inactives show at the top dose activity change, negative = inhibition, actives largely listed as inhibitors. actives 7.6% (n = 75,000);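 note: the protocol describes HADH2 (HSD17B10) and not the HSD17B4 of the title; potency is the fitted concentration of half-maximal effect; % is set by controls: 0 for no effect and ±100 for the full control effect; nearly all actives have a fitted effect of over 70% in size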
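His-tagged E. coli-expressed HADH2 at 20 nM in 100 mM Tris-HCl pH 9.0 with 0.01 % Tween-20, preincubated 15 min with compound at room temperature. Reaction with 1 mM NAD+ and 90 uM beta-hydroxybutyryl coenzyme A; NADH fluorescence (360/450 nm) read kinetically over 4 min, last minus first point.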
AID923 – qHTS Assay for Allosteric/Competitive Inhibitors of Caspase-1: Spectroscopic Profiling in AFC Spectral Region; compound fluorescence, AFC spectral region (405/520 nm); Potency, µM (highest dose often 57.5 µM), for inactives: at the highest dose fluorescence increase, usual class: activators; actives 1.1% (n = 75,000); AID 923, 2007; note: potency is the fitted concentration of half-maximal effect; 0% is about no effect
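Titrations up to 57 uM read every 20 sec for 3 min (405/520 nm) with 50 nM caspase 1 and 5 uM Ac-WEHD-AFC, pH 7.5 HEPES buffer. Fluorescence-vs-time intercept gave baseline, scaled against on-plate AFC standard.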
* = called active by the depositor; i = inactive; u = inconclusive; x = not tested or not shown; [ ] = dose if it differs, or a comment. Unless noted, calls come from the whole dose curve; as a rule, active = well fitted curve in the direction sought with a large enough effect; inconclusive = small, poorly fitted or top-dose-only effect, or another doubt; inactive = no such curve, though single readings can be large; an effect the other way counts as inactive or inconclusive.

SMILES	4MU fluor	HADH2 inh	USP2a inh	A350 autofl	HSD17B inhib	AID923
Cc1cc(C)cc(OCC(=O)N(Cc2cccs2)C2CCS(=O)(=O)C2)c1 (configuration not stated)	9.38e-08M*	17.3%	15.9%	1.34e-07M*	-5.3%	2.0%
O=C(CSc1cccc[n+]1[O-])c1cc2ccccc2o1	i	20µM*	-4.8%	i	-13.0%	-0.8%
Cc1ccsc1C=Nc1ccc(O)cc1	x	2.51µM*	7.4%	x	u	7.0%
c1nc(NC2CCCCCC2)c2[nH]cnc2n1	x	u	x	x	31.6µM*	-2.4%
Cc1ccc(-c2ccc(=O)n(CC(=O)NCCN(C)C)n2)cc1	i	4.9%	u	i	-15.8%	-1.2%
COC(=O)c1c(NC(=O)c2ccoc2C)sc2c1CCC2	6.82e-08M*	31.6µM*	45.1%	7.23e-08M*	25.1µM*	2.0%
COC(C(=O)Nc1cccc(F)c1)c1ccccc1 (configuration not stated)	x	-0.7%	12.3%	x	-3.4%	1.3%
O=C(C1CCN(S(=O)(=O)c2cccc3nsnc23)CC1)N1CCc2ccccc21	i	-3.1%	43.3%	u	-8.4%	0.9%
O=C(NCc1ccc2c(c1)OCO2)c1nn(-c2ccccc2)c(=O)c2ccccc12	1.54e-08M*	-18.9%	17.1%	1.59e-08M*	u	1.9%
Cc1csc2nc(=O)c3ccccc3n12	i	25.1µM*	2.9%	i	25.1µM*	0.8%
COc1ccccc1N1CCN(CC(=O)c2ccc3ccn(C(C)=O)c3c2)CC1	x	7.9%	x	x	13.0%	2.6%
COc1ccc(-c2cc(C(=O)N3CCN(c4ccccn4)CC3)c3ccccc3n2)cc1	1.03e-08M*	-17.0%	26.0%	u	u	3.6%
COc1ccc(-c2cc(C(=O)OCC(=O)N3CCCC3)c3ccccc3n2)cc1	1.09e-07M*	18.6%	12.8%	9.03e-08M*	x	19.1%
COC(=O)c1c(NC(=O)CN2CCOCC2)sc2c1CCC(C)C2 (configuration not stated)	i	1.8%	44.3%	i	47.6%	-1.2%
CCCn1c(=O)[nH]c(=O)c2c1nc(-c1ccccc1OC(F)F)n2CCOC	u	u	-0.9%	u	25.1µM*	0.7%
CCSc1nc(-c2ccc(OC)cc2)ccc1C#N	1.53e-07M*	24.3%	-3.5%	1.12e-07M*	31.6µM*	5.0%
O=C(O)c1[nH]c2c([N+](=O)[O-])cc([N+](=O)[O-])cc2c1C(=O)O	i	3.2%[11.4 µM]	x	i	-4.1%[11.4 µM]	-1.5%[11.5 µM]
O=C(c1cc(-c2ccccc2)nc2ccccc12)N1CCOCC1	x	0.6%	3.3%	x	-3.3%	4.1%
COc1ccc(CNC(=O)[C@H](C)[C@H]2C[C@]2(C)[C@H](NC(=O)OCc2ccccc2)c2ccccc2)cc1OC	x	7.3%	x	x	10.8%	2.5%
COCCn1c(Sc2ccccc2)nc2c1c(=O)[nH]c(=O)n2C	i	4.6%	-10.1%	i	20.8%	2.3%
CCOc1ccc(-c2cc(C(=O)N3CCN(C)CC3)c3ccccc3n2)cc1	3.9e-07M*	28.8%	-6.9%	5.12e-07M*	12.6µM*	-0.1%
CC1(C)[C@@H](O)CC[C@]2(C)C3C(=O)C=C4C5C[C@@](C)(C(=O)O)CC[C@]5(C)CC[C@@]4(C)[C@]3(C)CC[C@@H]12 (some centres not stated)	x	x	x	x	-2.6%	-2.8%
CCC(C)NC(=O)CSc1nc2ccccc2c(=O)n1CCCC(=O)NCC1CCCO1 (configuration not stated)	i	2.6%	-2.4%	i	3.6%	-0.2%
CC(=O)OCC(=O)c1ccc2ccn(C(C)=O)c2c1	3.53e-08M*	25.1µM*	5.6%	4.43e-08M*	25.1µM*	4.4%
Cc1ccc2nc(SCC(=O)NCC3CCCO3)c(C#N)cc2c1 (configuration not stated)	1.51e-08M*	8.5%	0.2%	1.49e-08M*	-12.6%	3.6%
SMILES	4MU fluor	HADH2 inh	USP2a inh	A350 autofl	HSD17B inhib	AID923
Cc1cc(C)n2nc(CC(=O)NC3CCCCCC3)nc2n1	i	5.5%	-0.2%	i	-4.5%	0.6%
CCn1ncc(Br)c1C(=O)Nc1sc2c(c1C(=O)OC)CCC2	3.35e-08M*	25.1µM*	18.8%	2.5e-08M*	9.8%	-0.5%
O=C(O)c1ccc(CS(=O)(=O)c2cccc(C(F)(F)F)c2)o1	i	0.1%	-2.3%	i	4.5%	0.9%
O=c1c2ccccc2c2ccccc2c(=O)n1CC1CCCO1 (configuration not stated)	x	-14.3%	1.3%	x	-2.5%	2.4%
CCOc1ccc2nc(-c3ccc(OC)c(OC)c3)cc(C(=O)O)c2c1	2.5e-08M*	-16.2%	1.6%	2.31e-08M*	u	1.8%
CC(=O)c1ccc(N2CCN(C(=O)c3cc(-c4ccc5c(c4)OCO5)nc4ccccc34)CC2)cc1	4.89e-08M*	u	23.4%	4.06e-08M*	u	6.1%
COc1ccc2c3c(cccc13)NN=C2C	i	11.2%	u	i	u	1.6%
NS(=O)(=O)c1cc2c(cc1Cl)NC=NS2(=O)=O	i	4.2%	0.4%	i	-2.9%	-1.8%
Cc1ccc2oc(C(=O)NCc3ccc4c(c3)OCO4)c(C)c2c1	1.78e-08M*	u	-0.6%	1.59e-08M*	-9.5%	0.0%
CCc1cc(=O)oc2cc(C)c3c(C)coc3c12	3.2e-08M*	9.0%	3.3%	3.79e-08M*	6.31µM*	-0.7%
Cc1cc(C(N)=O)c2cc(Br)ccc2n1	x	-0.1%	2.7%	x	4.6%	0.2%
Cc1ccc(-n2nnc3c(SCC(=O)NCC4CCCO4)ncnc32)cc1 (configuration not stated)	x	8.7%	x	x	-4.8%	1.5%
CN(C)Cc1ccccc1-c1nccc(NC2CC2)n1	i	8.8%	-5.4%	i	-5.2%	2.0%
CCN(CC)CCN1C(=O)C(=O)/C(=C(/O)c2ccncc2)C1c1ccccc1F (configuration not stated)	1.32e-08M*	-1.9%	-1.7%	1.83e-08M*	0.6%	-0.1%
C#CC(C)OC(=O)c1nnc2c3ccccc3n(COC)c2n1 (configuration not stated)	x	10.5%[11.4 µM]	x	x	3.4%[11.4 µM]	1.0%[11.5 µM]
O=C(O)[C@@H]1C[C@@H](C(=O)O)N1	x	-1.7%	1.2%	x	4.1%	-4.2%
